PubChem BioAssay (NCATS)
Records with an inconclusive call do not appear. Active and inactive are the calls of the source. Calls come from the whole dose curve; as a rule, active = well fitted curve in the direction sought with a large enough effect; inconclusive = small, poorly fitted or top-dose-only effect, or another doubt; inactive = no such curve, though single readings can be large; an effect the other way counts as inactive or inconclusive.

What was measured:
[1] = Quantitative High-Throughput drug screen in 47 multiple myeloma cell lines against the NCATS MIPE library collection: JIM1_ECACC cell viability assay (AID 1918964)
Outline: (§1)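 Viability readout: CellTiter-Glo luminescence following 5 min room-temperature incubation with reagent. Prior exposure: 48 h, 37C, humidified 5% CO2, 500 cells per well.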

[2] = Quantitative High-Throughput drug screen in 47 multiple myeloma cell lines against the NCATS MIPE library collection: INA6_PLB cell viability assay (AID 1918965; note: nearly all actives have a fitted effect of over 55% in size)
Outline: (§2)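 Approved and investigational drugs from MIPE 4.0 were added by pin tool to 500 cells per well. After 48 hours at 37C, ATP-based CellTiter-Glo luminescence indicated remaining viability.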

[3] = Quantitative High-Throughput drug screen in 47 multiple myeloma cell lines against the NCATS MIPE library collection: H1112_PLB cell viability assay (AID 1918967; note: nearly all actives have a fitted effect of over 30% in size)
Outline: as §1

[4] = Quantitative High-Throughput drug screen in 47 multiple myeloma cell lines against the NCATS MIPE library collection: Karpas25_ECACC cell viability assay (AID 1918968; note: nearly all actives have a fitted effect of over 35% in size)
Outline: as §1

[5] = Quantitative High-Throughput drug screen in 47 multiple myeloma cell lines against the NCATS MIPE library collection: KMS12PE_JCRB cell viability assay (AID 1918972); note: nearly all actives have a fitted effect of over 30% in size
Outline: as §2

[6] = Quantitative High-Throughput drug screen in 47 multiple myeloma cell lines against the NCATS MIPE library collection: MMM1_PLB cell viability assay (AID 1918976); note: nearly all actives have a fitted effect of over 35% in size
Outline: (§3)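 MIPE 4.0 approved/investigational drugs; 500 cells/well; 48 h 37 °C humidified 5% CO2; CTG luminescence readout; DMSO = 100%, media = 0% viability.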

[7] = Quantitative High-Throughput drug screen in 47 multiple myeloma cell lines against the NCATS MIPE library collection: MOLP8_DSMZ cell viability assay (AID 1918977); note: nearly all actives have a fitted effect of over 45% in size
Outline: as §3

[8] = Quantitative High-Throughput drug screen in 47 multiple myeloma cell lines against the NCATS MIPE library collection: MM1S_ATCC cell viability assay (AID 1918980); note: nearly all actives have a fitted effect of over 45% in size
Outline: as §3

[9] = Quantitative High-Throughput drug screen in 47 multiple myeloma cell lines against the NCATS MIPE library collection: MM1R_ATCC cell viability assay (AID 1918981); note: nearly all actives have a fitted effect of over 35% in size
Outline: as §3

[10] = Quantitative High-Throughput drug screen in 47 multiple myeloma cell lines against the NCATS MIPE library collection: KMS27_JCRB cell viability assay (AID 1918970); note: nearly all actives have a fitted effect of over 30% in size
Outline: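 Each line is seeded at 500 cells per well and treated with library compounds for 48 hours under 37 °C, 5% CO2. CellTiter-Glo is then added for 5 min at room temperature before median relative luminescence is recorded.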

[11] = Quantitative High-Throughput drug screen in 47 multiple myeloma cell lines against the NCATS MIPE library collection: KMS12BM_JCRB cell viability assay (AID 1918971); note: nearly all actives have a fitted effect of over 35% in size
Outline: as §1

[12] = Quantitative High-Throughput drug screen in 47 multiple myeloma cell lines against the NCATS MIPE library collection: KMS26_JCRB cell viability assay (AID 1918975); note: nearly all actives have a fitted effect of over 45% in size
Outline: as §1

[13] = Quantitative High-Throughput drug screen in 47 multiple myeloma cell lines against the NCATS MIPE library collection: NCIH929_DSMZ cell viability assay (AID 1918978); note: nearly all actives have a fitted effect of over 35% in size
Outline: as §3

[14] = Quantitative High-Throughput drug screen in 47 multiple myeloma cell lines against the NCATS MIPE library collection: LP1_DSMZ cell viability assay (AID 1918982); note: nearly all actives have a fitted effect of over 35% in size
Outline: as §3

[15] = Quantitative High-Throughput drug screen in 47 multiple myeloma cell lines against the NCATS MIPE library collection: KMS28PE_JCRB cell viability assay (AID 1918983); note: nearly all actives have a fitted effect of over 35% in size
Outline: as §3

[16] = Quantitative High-Throughput drug screen in 47 multiple myeloma cell lines against the NCATS MIPE library collection: JJN3_DSMZ cell viability assay (AID 1918966; note: nearly all actives have a fitted effect of over 50% in size)
Outline: as §1

[17] = Quantitative High-Throughput drug screen in 47 multiple myeloma cell lines against the NCATS MIPE library collection: KMS20_JCRB cell viability assay (AID 1918973); note: nearly all actives have a fitted effect of over 45% in size
Outline: as §1

[18] = Quantitative High-Throughput drug screen in 47 multiple myeloma cell lines against the NCATS MIPE library collection: OCIMY1_PLB cell viability assay (AID 1918979); note: nearly all actives have a fitted effect of over 35% in size
Outline: as §3

[19] = Quantitative High-Throughput drug screen in 47 multiple myeloma cell lines against the NCATS MIPE library collection: JIM3_ECACC cell viability assay (AID 1918963; note: nearly all actives have a fitted effect of over 35% in size)
Outline: as §1

[20] = Quantitative High-Throughput drug screen in 47 multiple myeloma cell lines against the NCATS MIPE library collection: KMS21BM_JCRB cell viability assay (AID 1918974); settings: ATP luminescence, 48 h; viability: at 45.8 µM (top of the series) unless noted
Outline: as §1

Measured: Potency
Potency is the fitted concentration of half-maximal effect.

CC(C)c1noc(N2CCC(COc3ccc(-c4ccc(S(C)(=O)=O)cc4)nc3)CC2)n1
active: [2] 1.87 µM | [4] 1.48 µM | [5] 0.418 µM | [6] 9.35 µM | [7] 0.418 µM | [9] 13.2 µM
inactive: [1] | [3] | [8]

C1Cc2[nH]nc(-c3nn[nH]n3)c2C1
inactive: [2] | [3] | [4] | [10] | [11] | [5] | [12] | [13] | [8] | [9] | [14] | [15]

CC=CC1=C(C(=O)O)N2C(=O)[C@H](NC(=O)[C@H](N)c3ccc(O)cc3)[C@@H]2SC1
inactive: [16] | [11] | [7] | [9] | [15]
active: [17] 26.4 µM | [8] 14.8 µM

Nc1nc(-c2nn(Cc3ccccc3F)c3ncccc23)nc(N)c1N1CCOCC1
inactive: [1] | [16] | [3] | [11] | [12] | [7] | [18] | [8] | [15]

C=C1C(=CC=C2CCCC3(C)[C@@H]([C@H](C)C=CC=CC(O)(CC)CC)CC[C@@H]23)C[C@@H](O)C[C@@H]1O (stereo partly specified)
active: [1] 16.6 µM | [16] 18.7 µM | [3] 23.5 µM | [10] 29.6 µM | [11] 20.9 µM | [6] 20.9 µM | [8] 10.5 µM | [9] 14.8 µM | [15] 26.4 µM

CN(C)CCCN=c1c2ccccc2n(C)c2[nH]c(=O)n(C)c(=O)c12
active: [2] 3.72 µM | [16] 16.6 µM | [3] 16.6 µM | [11] 4.18 µM | [5] 5.9 µM | [6] 16.6 µM | [7] 6.62 µM | [13] 11.8 µM | [8] 3.72 µM | [9] 18.7 µM | [15] 16.6 µM

COc1c(OCCCN2CCOCC2)ccc2c3n(c(=NC(=O)c4cnc(N)nc4)nc12)CCN3
active: [1] 0.0072 µM | [2] 6.45 µM | [16] 3.23 µM | [4] 0.0575 µM | [10] 0.0457 µM | [11] 5.75 µM | [5] 0.0724 µM | [17] 0.0512 µM | [12] 0.407 µM | [6] 0.0512 µM | [7] 0.0288 µM | [13] 0.0129 µM | [18] 0.0204 µM | [8] 0.0911 µM | [9] 0.0812 µM | [15] 0.0645 µM

COc1ccc(-n2nc(C(N)=O)c3c2C(=O)N(c2ccc(N4CCCCC4=O)cc2)CC3)cc1
inactive: [19] | [3] | [4] | [10] | [11] | [13] | [18] | [9]

O=C(O)c1ccc2c(c1)nc(Nc1cccc(Cl)c1)c1ccncc12
active: [1] 6.62 µM | [2] 1.66 µM | [16] 9.35 µM | [3] 6.62 µM | [4] 2.64 µM | [10] 1.66 µM | [11] 10.5 µM | [5] 5.26 µM | [20] 3.32 µM | [6] 14.8 µM | [7] 10.5 µM | [13] 3.72 µM | [8] 6.62 µM | [9] 10.5 µM | [15] 13.2 µM

COCCn1c2c([n+](Cc3cnccn3)c1C)C(=O)c1ccccc1C2=O
active: [19] 0.0264 µM | [16] 0.0023 µM | [3] 0.0526 µM | [11] 0.0418 µM | [17] 0.0235 µM | [12] 0.0148 µM | [6] 0.0166 µM | [7] 0.0235 µM | [13] 0.0332 µM | [18] 0.0264 µM | [8] 0.0037 µM | [9] 0.0042 µM | [14] 0.0132 µM | [15] 0.0264 µM

CC(C)(C)c1cc(NC(=O)Nc2ccc(-c3cn4c(n3)sc3cc(OCCN5CCOCC5)ccc34)cc2)no1
active: [2] 3.32 µM | [4] 13.2 µM | [11] 16.6 µM | [12] 18.7 µM
inactive: [20] | [13] | [8]

C[C@]12CC[C@H](O)CC1=CCC1C2CC[C@]2(C)C(n3cnc4ccccc43)=CCC12 (stereo partly specified)
inactive: [19] | [3] | [4] | [10] | [5] | [17] | [18] | [8]
active: [11] 18.7 µM

CC1(C)CCC(c2ccc(Cl)cc2)=C(CN2CCN(c3ccc(C(=O)NS(=O)(=O)c4ccc(N[C@H](CCN5CCOCC5)CSc5ccccc5)c(S(=O)(=O)C(F)(F)F)c4)cc3)CC2)C1
active: [2] 5.9 µM | [16] 9.35 µM | [3] 0.0833 µM | [4] 0.833 µM | [10] 0.0148 µM | [11] 0.332 µM | [5] 0.0105 µM | [12] 0.105 µM | [6] 0.0935 µM | [13] 13.2 µM | [18] 7.43 µM | [8] 0.332 µM | [9] 0.187 µM | [14] 20.9 µM | [15] 0.469 µM
